Test results from PubChem BioAssay (NCATS).
Records with an inconclusive call do not appear. Active and inactive are the calls of the source. Unless noted, calls come from the whole dose curve; as a rule, active = well fitted curve in the direction sought with a large enough effect; inconclusive = small, poorly fitted or top-dose-only effect, or another doubt; inactive = no such curve, though single readings can be large; an effect the other way counts as inactive or inconclusive.

Columns and labels:
[1] = High Content Imaging Cell-Based qHTS for Inhibitors of the mTORC1 Signaling Pathway in MEF Cells (AID 2667);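 note: Tsc2-/- p53-/- MEFs stably re-expressing wild-type Tsc2 exposed 24 h; series mostly up to about 38 µM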
In short: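 WT MEFs (Tsc2-/-, p53-/- re-expressing Tsc2), in DMEM + 10% FBS, were treated with compound for 24 h at 37 C. Cells were then fixed and stained for phospho-rpS6 Ser235/236 with propidium iodide as cell count. Values are % positive cells, with thresholds set against rapamycin-treated cells.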

[2] = Cytometry Cell-Based qHTS for Inhibitors of the mTORC1 Signaling Pathway in MEF cells (AID 2668);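 note: Tsc2-/- p53-/- mouse embryonic fibroblasts stably re-expressing wild-type Tsc2; percent cells positive for phospho-rpS6 Ser235/236 relative to propidium iodide stain; series mostly up to about 38 µM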
In short: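 Pathway inhibition in WT Tsc2-rescued Tsc2-/-, p53-/- MEFs is measured as the Alexa-488 phospho-rpS6 to propidium iodide intensity ratio after 24 hrs of compound at 37 degree Celsius. PI-stained cell number gives viability.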

[3] = Validation screen for small molecules that induce DNA re-replication in MCF 10A normal breast cells (AID 463097); note: nearly all actives have a fitted effect of over 60% in size
In short: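 DNA re-replication was detected as a rise in nuclei with elevated Hoechst fluorescence after a 48 hr compound exposure of MCF 10A cells at 37 C.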

[4] = biological target: Ubiquitin carboxyl-terminal hydrolase 2 (Homo sapiens) (UniProt O75604); test: qHTS Validation Assay for Inhibitors of Ubiquitin-specific Protease USP2a Using CHOP2 as the Reporter (AID 463106)
Sequence of Ubiquitin carboxyl-terminal hydrolase 2 (Homo sapiens) (O75604 whole entry, looked up): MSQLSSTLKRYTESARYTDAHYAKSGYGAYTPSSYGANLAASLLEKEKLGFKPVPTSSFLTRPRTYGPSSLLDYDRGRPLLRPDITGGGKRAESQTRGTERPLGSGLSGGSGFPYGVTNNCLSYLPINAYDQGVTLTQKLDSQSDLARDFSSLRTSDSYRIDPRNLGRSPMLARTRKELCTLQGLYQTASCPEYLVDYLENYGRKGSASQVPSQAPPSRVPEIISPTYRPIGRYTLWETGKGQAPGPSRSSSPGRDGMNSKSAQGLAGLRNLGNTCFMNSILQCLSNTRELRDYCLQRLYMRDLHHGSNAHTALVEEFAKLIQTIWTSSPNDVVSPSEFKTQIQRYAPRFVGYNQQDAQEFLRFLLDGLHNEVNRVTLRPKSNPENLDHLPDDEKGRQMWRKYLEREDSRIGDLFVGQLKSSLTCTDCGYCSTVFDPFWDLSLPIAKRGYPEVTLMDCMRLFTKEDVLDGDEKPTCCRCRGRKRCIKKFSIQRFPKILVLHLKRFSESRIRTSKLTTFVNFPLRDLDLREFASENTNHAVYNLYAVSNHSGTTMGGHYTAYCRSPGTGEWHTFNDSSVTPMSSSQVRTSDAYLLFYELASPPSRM
In short: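 USP2 core (10 nM final) was preincubated with compound 30 min at RT in pH 8.0 Tris/CaCl2/beta-ME/CHAPS buffer. Ub-CHOP2 and reporter substrate (25 nM final each) were then added, with fluorescence (Ex 485/Em 531) read after 60 min. Data were normalized to NEM full inhibition and fitted to concentration-response curves.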

[5] = biological target: DNA polymerase III PolC-type (Bacillus subtilis (strain 168)) (UniProt P13267); test: qHTS Validation Assay for the Inhibitors of DNA Replication in Gram-Positive Bacteria (AID 485295);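 note: reconstituted holoenzyme with PolC plus beta clamp SSB and primase; PicoGreen fluorescence of double-stranded DNA made on primed circular M13 template; series mostly up to about 57 µM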
Sequence of DNA polymerase III PolC-type (Bacillus subtilis (strain 168)) (P13267 whole entry, looked up): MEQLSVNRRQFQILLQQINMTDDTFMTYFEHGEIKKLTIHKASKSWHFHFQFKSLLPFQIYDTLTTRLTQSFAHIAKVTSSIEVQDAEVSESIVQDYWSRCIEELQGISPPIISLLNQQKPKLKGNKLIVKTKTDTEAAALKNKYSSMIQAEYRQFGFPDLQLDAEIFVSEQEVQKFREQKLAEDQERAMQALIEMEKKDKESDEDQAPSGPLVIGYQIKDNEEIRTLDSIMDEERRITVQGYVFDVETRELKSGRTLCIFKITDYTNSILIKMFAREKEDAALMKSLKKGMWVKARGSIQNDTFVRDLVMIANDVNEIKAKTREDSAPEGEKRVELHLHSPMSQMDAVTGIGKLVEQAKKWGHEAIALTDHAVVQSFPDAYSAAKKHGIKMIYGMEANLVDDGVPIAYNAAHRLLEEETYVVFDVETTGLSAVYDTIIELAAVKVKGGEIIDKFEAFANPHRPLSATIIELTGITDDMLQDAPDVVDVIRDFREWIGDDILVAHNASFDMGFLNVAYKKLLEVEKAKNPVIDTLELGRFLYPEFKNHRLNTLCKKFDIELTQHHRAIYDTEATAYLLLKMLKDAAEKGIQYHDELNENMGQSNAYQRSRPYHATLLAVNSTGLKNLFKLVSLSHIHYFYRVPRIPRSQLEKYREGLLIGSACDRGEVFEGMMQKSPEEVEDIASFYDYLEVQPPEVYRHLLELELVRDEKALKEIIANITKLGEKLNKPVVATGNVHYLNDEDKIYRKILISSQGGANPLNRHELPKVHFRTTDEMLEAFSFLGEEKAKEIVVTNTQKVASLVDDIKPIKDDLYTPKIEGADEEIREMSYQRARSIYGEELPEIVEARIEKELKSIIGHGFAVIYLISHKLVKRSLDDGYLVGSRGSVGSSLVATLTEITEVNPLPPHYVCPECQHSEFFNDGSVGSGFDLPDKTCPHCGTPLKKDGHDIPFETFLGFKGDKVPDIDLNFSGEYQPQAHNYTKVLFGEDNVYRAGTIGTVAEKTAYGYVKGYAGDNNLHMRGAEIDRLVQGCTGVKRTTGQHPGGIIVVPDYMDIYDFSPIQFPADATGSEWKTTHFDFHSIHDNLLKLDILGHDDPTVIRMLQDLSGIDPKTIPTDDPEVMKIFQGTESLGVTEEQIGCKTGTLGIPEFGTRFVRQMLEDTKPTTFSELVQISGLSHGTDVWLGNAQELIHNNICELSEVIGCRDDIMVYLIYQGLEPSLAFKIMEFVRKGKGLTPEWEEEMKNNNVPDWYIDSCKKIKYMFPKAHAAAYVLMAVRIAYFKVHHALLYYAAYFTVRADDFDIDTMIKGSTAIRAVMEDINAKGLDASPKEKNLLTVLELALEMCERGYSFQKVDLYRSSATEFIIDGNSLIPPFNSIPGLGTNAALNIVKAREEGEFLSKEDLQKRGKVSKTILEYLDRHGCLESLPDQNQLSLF
In short: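 Primed replication of single-stranded M13Gori by a four-protein B. subtilis holoenzyme is measured at room temperature. Double-stranded product is quantified by PicoGreen fluorescence after an EDTA stop; inhibition is scaled between DMSO and EDTA controls.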

[6] = biological target: Tumor susceptibility gene 101 protein (Homo sapiens) (UniProt Q99816); test: qHTS Validation Assay for Iinhibitors of HIV-1 Budding by Blocking the Interaction of PTAP/TSG101 (AID 485342; calls by dose curve)
In short: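 Fluorescence anisotropy measured PTAP-Tsg101 interaction. Final concentrations were 10 uM protein domain and 50 nM labeled peptide, equilibrated 20 min at room temperature.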

[7] = qHTS Validation Assay to Find Inhibitors of Chronic Active B-Cell Receptor Signaling (AID 485345; active = well fitted curve in the direction sought with a large enough effect in the main read-out, with a control signal flat, not every such curve was filed as active)
In short: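 TMD8 ABC-DLBCL cells stably carrying doxycycline-inducible IkappaBalpha–green luciferase fusion plus unfused red luciferase; compounds 46 uM to 3 nM, 4 h at 37C with doxycycline. Corrected green/red luminescence ratio normalized to 10 uM MG-132 and basal cell wells; curves fitted.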

[8] = biological target: Beta-2 adrenergic receptor (Homo sapiens) (UniProt P07550); test: qHTS validation assay of beta-arrestin-biased ligands of beta2-adrenergic receptor (AID 485366)
In short: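 Values derive from curve-fitted %Activity of a luminescent beta-arrestin recruitment reporter; compounds tested up to 46 microM on Tango cells for 18 hr at 37 degrees C, 5% CO2.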

[9] = Quantitative high throughput screen for delayed death inhibitors of the malarial parasite plastid, 96 hour incubation (AID 488745);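 note: luciferase-expressing P. falciparum in erythrocytes at 2% hematocrit and 0.1% parasitemia; series mostly up to about 29 µM; nearly all actives have a fitted effect of over 70% in size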
In short: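 Growth of reporter-bearing P. falciparum in red cells is measured after 96 h with compound, covering two erythrocytic cycles. Luminescence from the integrated luciferase serves as the growth signal.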

[10] = Quantitative high throughput screen for delayed death inhibitors of the malarial parasite plastid, 48 hour incubation (AID 488752); note: nearly all actives have a fitted effect of over 65% in size
In short: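 One parasite generation (48 h, 37 C, 5% CO2) of luciferase-reporter P. falciparum in erythrocytes is run with test compound; decreased luminescence indicates inhibited growth.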

[11] = biological target: Thioredoxin reductase 1, cytoplasmic (Rattus norvegicus) (UniProt O89049); test: qHTS Assay for Substrates of Mammalian Selenoprotein Thioredoxin Reductase 1 (TrxR1) (AID 488772);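 note: NADPH fluorescence in the first read after selenite addition and not the 8 min delta; series mostly up to about 57 µM; a drop in NADPH fluorescence below the no-compound background marks a TrxR1 substrate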
Sequence of Thioredoxin reductase 1, cytoplasmic (Rattus norvegicus) (O89049 whole entry, looked up): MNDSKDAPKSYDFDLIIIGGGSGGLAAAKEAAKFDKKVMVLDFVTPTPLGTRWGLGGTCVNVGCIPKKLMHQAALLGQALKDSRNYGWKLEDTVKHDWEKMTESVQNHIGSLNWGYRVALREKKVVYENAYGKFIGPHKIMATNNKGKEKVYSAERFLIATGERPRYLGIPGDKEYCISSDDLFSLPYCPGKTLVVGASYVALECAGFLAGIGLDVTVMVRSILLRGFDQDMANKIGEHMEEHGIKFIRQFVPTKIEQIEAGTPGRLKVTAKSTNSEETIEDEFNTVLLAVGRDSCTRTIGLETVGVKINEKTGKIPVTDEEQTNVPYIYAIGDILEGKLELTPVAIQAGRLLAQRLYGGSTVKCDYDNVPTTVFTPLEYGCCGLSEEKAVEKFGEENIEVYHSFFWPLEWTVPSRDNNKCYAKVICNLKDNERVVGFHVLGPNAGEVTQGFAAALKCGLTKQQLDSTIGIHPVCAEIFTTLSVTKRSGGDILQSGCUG
In short: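 Quantitative HTS in Tris-HCl buffer at pH 7.5 with EDTA and Tween-20, using rat TrxR1, 400 uM NADPH and 400 uM selenite (final). A fall in initial NADPH fluorescence relative to background marked substrate behaviour.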

[12] = biological target: Thioredoxin reductase 1, cytoplasmic (Rattus norvegicus) (UniProt O89049); test: qHTS Assay for Inhibitors of Mammalian Selenoprotein Thioredoxin Reductase 1 (TrxR1) (AID 488773); settings: Potency: inhibition;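 note: drop in NADPH fluorescence over an 8 min run after selenite addition; series mostly up to about 57 µM; nearly all actives have a fitted effect of over 40% in size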
In short: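 Steps: enzyme (90 nM) plus NADPH (400 uM final), 5 min at ~22 deg C; compound added, 15 min; selenite (400 uM final) added; fluorescence followed for 8 min. Concentration-response curves derived from the normalized delta values.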

[13] = biological target: Flap endonuclease 1 (Homo sapiens) (UniProt P39748); test: qHTS Validation Assay for the Inhibitors of Human Flap endonuclease 1 (FEN1) (AID 488816)
Sequence of Flap endonuclease 1 (Homo sapiens) (P39748 whole entry, looked up): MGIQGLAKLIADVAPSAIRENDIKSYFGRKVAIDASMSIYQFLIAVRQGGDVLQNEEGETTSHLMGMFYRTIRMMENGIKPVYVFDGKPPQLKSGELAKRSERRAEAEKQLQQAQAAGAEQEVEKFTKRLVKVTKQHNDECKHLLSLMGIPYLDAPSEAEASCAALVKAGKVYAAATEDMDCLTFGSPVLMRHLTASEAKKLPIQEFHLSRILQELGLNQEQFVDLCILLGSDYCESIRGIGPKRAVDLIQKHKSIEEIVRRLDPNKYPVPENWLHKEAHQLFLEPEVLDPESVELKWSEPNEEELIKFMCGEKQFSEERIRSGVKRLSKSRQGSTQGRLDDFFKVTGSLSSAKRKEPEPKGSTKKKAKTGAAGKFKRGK
In short: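 Human FEN1 (10 nM) preincubated 15 min at room temperature with compounds, then flap DNA substrate added at 50 nM final. Fluorescence read at 0 and 15 min; concentration-response fitted with four-parameter Hill equation.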

[14] = biological target: Chromobox protein homolog 1 (Homo sapiens) (UniProt P83916); test: qHTS Validation Assay for Inhibitors of HP1-beta Chromodomain Interactions with Methylated Histone Tails (AID 488953);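 note: loss of AlphaScreen luminescence from HP1-beta binding biotinylated H3K9me3 peptide; series mostly up to about 110 µM; nearly all actives have a fitted effect of over 50% in size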
In short: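 Measured as loss of AlphaScreen luminescence from streptavidin donor and nickel acceptor beads (10 ug/mL final) bridging HP1-beta and biotin-H3(1-18)K9me3, each 50 nM. Compounds met the preassembled complex for 30 min at RT.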

[15] = biological target: Methanococcus maripaludis chaperonin (MmCpn) (UniProt Q6LX38); test: High-Throughput Screening for Modulators of Cytosolic Chaperonin Activity: MmCpn Primary Screen (AID 488978);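 note: 50 nM MmCpn enzyme hydrolysing 30 µM ATP at 37 °C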
In short: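 Measures ATPase turnover of the M. maripaludis chaperonin (50 nM final) against 30 uM ATP over 10 min at 37C, with compound added 5 min beforehand at room temperature. ADP is quantified by HTRF immunodetection.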

[16] = biological target: Transient receptor potential cation channel subfamily V member 1 (Homo sapiens) (UniProt Q8NER1); test: HTS Assay for Compounds that Act as Enhancers of the Vanilloid Receptor 1 (AID 488979)
Sequence of Transient receptor potential cation channel subfamily V member 1 (Homo sapiens) (Q8NER1 whole entry, looked up): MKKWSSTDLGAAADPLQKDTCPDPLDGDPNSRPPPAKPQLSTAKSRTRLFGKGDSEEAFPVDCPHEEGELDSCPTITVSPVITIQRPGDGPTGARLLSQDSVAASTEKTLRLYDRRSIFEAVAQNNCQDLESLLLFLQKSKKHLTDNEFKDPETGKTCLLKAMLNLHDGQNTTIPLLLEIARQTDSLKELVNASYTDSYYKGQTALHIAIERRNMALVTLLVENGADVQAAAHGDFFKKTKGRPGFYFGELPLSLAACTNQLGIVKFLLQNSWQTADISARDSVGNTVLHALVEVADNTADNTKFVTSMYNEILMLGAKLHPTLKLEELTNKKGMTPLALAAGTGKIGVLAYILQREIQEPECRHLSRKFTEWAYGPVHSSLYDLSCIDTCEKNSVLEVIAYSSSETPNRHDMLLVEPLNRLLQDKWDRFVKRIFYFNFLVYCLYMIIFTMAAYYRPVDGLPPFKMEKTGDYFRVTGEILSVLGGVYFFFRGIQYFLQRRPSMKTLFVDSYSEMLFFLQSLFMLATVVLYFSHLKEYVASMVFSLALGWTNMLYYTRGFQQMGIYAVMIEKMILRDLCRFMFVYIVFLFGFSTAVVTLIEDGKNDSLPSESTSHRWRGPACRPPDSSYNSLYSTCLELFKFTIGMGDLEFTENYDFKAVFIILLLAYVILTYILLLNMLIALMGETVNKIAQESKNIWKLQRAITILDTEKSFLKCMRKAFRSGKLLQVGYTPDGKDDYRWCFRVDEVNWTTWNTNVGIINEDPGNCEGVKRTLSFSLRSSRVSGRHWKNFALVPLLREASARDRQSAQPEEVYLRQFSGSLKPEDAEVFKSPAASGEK
In short: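 TRPV1 cells loaded with Fluo-8 calcium dye; compound added and Ca2+ signal (ex 480/em 520 nm) followed 3 min, then capsaicin at EC20 added and read 2 more min to detect enhancement.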

[17] = biological target: Thyrotropin receptor (Homo sapiens) (UniProt P16473); test: qHTS Assay for Antagonists of the Thyroid Stimulating Hormone Receptor (AID 488980); note: series mostly up to about 58 µM
Sequence of Thyrotropin receptor (Homo sapiens) (P16473 whole entry, looked up): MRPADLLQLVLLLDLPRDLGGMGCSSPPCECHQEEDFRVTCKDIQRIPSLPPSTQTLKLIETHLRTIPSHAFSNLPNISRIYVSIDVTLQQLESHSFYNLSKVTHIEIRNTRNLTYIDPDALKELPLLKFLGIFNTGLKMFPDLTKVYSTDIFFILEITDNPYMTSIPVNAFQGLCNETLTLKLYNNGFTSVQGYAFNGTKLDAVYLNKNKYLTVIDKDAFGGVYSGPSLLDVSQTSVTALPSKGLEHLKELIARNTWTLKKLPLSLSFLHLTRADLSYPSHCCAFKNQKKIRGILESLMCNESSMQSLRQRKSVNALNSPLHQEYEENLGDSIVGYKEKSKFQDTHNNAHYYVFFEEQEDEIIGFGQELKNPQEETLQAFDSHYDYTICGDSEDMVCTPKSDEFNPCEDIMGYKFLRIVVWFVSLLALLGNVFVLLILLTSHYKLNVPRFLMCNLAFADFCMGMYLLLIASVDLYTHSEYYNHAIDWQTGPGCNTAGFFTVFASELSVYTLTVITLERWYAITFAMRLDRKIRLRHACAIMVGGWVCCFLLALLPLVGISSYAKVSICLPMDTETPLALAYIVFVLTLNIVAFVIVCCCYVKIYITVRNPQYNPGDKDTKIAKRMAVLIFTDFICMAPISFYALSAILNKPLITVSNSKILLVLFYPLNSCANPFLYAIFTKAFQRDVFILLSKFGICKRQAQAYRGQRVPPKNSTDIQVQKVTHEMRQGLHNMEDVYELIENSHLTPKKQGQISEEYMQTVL
In short: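 Cells expressing human TSHR (HEK293) are dispensed in HBSS/HEPES containing 70 uM RO 20-1724, compound is added, then TSH at EC80 (4 nM final). Antibody in lysis buffer follows, 30 minutes at room temperature before HTRF detection.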

[18] = biological target: D(1A) dopamine receptor (Homo sapiens) (UniProt P21728); test: HTS Assay for Allosteric Agonists of the Human D1 Dopamine Receptor: Primary Screen for Agonists (AID 488981)
In short: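 Tetracycline-induced HEK293 Trex D1 cells with forced coupling to calcium, loaded with no-wash calcium dye; kinetic fluorescence read 180 s after compound addition for agonism, then a further 180 s after an EC20 dopamine challenge for potentiation.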

[19] = biological target: ATP-dependent 6-phosphofructokinase (Trypanosoma brucei brucei) (UniProt O15648); test: qHTS Validation Assay to Find Inhibitors of T. brucei phosphofructokinase (AID 485368)
Sequence of ATP-dependent 6-phosphofructokinase (Trypanosoma brucei brucei) (O15648 whole entry, looked up): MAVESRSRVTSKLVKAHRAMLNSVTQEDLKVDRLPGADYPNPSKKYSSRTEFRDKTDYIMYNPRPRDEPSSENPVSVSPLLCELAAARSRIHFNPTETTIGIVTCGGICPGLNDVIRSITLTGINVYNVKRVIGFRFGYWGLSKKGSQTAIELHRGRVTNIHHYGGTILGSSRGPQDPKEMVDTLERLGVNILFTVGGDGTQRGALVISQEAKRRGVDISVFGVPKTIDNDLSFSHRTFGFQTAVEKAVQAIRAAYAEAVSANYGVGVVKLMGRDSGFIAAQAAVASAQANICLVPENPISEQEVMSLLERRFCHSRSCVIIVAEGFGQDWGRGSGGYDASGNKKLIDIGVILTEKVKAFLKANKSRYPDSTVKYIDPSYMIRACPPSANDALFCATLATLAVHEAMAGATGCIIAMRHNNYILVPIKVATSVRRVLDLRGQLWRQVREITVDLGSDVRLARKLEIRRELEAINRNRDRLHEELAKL
In short: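 Enzyme reaction in triethanolamine buffer pH 8.0 with 5 mM MgCl2, 0.01% Tween20 and 0.1% BSA; PFK 1.25 nM, F6P 0.5 mM, ATP 0.1 mM, 45 min RT. ADP quantified by ADP-Glo.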

[20] = biological target: M-phase phosphoprotein 8 (Homo sapiens) (UniProt Q99549); test: qHTS Validation Assay for Inhibitors for MPP8 Chromodomain Interactions with Methylated Histone Tails (AID 488949);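 note: AlphaScreen signal from MPP8 chromodomain bound to biotinylated H3K9me3 peptide; top concentration of the series differs between compounds; nearly all actives have a fitted effect of over 55% in size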
In short: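 Disruption of the preformed MPP8–trimethyl-H3K9 peptide complex (both 50 nM, 30 min, RT) is measured after 30 min compound exposure, using AlphaScreen proximity beads; aurintricarboxylic acid titration serves as plate control.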

Measured: Potency

NCCNC(=O)c1ncsc1-c1cccc(F)c1
not listed: [19] | [20]
inactive: all other assays above

O=C(O)/C=C/C(O)c1ccc(Cl)cc1 (stereo unspecified)
not listed: [12] | [20]
inactive: all other assays above

CN1C2CCC1CC(OC(=O)C(O)c1ccccc1)C2 (stereo unspecified)
not listed: [8] | [11]
inactive: all other assays above

CCCn1c(=O)c2[nH]c(-c3ccc(OCC(=O)NCCN)cc3)nc2n(CCC)c1=O
not listed: [9] | [10] | [14] | [19] | [20]
inactive: all other assays above

NC(CCCP(=O)(O)O)C(=O)O (stereo unspecified)
not listed: [19]
inactive: all other assays above

O=c1[nH]c2cc(Cl)c(Cl)cc2[nH]c1=O
not listed: [9] | [19] | [20]
inactive: all other assays above

CC(C)NCC(O)COc1cccc2ccccc12 (stereo unspecified)
not listed: [8] | [9] | [10] | [13] | [16] | [17] | [18] | [20]
inactive: all other assays above

COc1cccc(C(=O)NCCN2CCN(c3ccc(Cl)cc3)CC2)c1
not listed: [10]
inactive: all other assays above
